What all share (assay): NCI-60 one-dose screen, 48 h (100 = growth as untreated, 0 = no growth, -100 = all killed)
One test concerns NCI-H23 lung. Particulars: 10 µM unless noted.
A further test concerns NCI-H226 lung. Particulars: 10 µM unless noted.
Another test concerns NCI-H322M lung. Particulars: 10 µM unless noted.
A further test has as its system HOP-62 NSCLC. Particulars: 10 µM unless noted.
Another test relates to NCI-H460 lung. Particulars: 10 µM unless noted.
For the next test, the system named is HOP-92 NSCLC. Particulars: 10 µM.
The next test deals with NCI-H522 lung. Particulars: 10 µM unless noted.
A further test deals with A549/ATCC NSCLC. Particulars: 10 µM unless noted.
The next test has as its system 786-0 renal. Particulars: 10 µM unless noted.
The subject of a further test is COLO 205 colon. Particulars: 10 µM unless noted.
The subject of a further test is DU-145 prostate. Particulars: 10 µM unless noted.
The test system of the next test is K-562 leukemia. Particulars: 10 µM unless noted.
The subject of a further test is MALME-3M melanoma. Particulars: 10 µM unless noted.
The subject of another test is MDA-MB-231 breast. Particulars: 10 µM unless noted.
For a further test, the system named is RXF 393 renal. Particulars: 10 µM unless noted.
The subject of another test is SF-268 CNS. Particulars: 10 µM unless noted.
The next test has as its system SF-295 CNS. Particulars: 10 µM unless noted.
In another test the test system is SF-539 CNS. Particulars: 10 µM unless noted.
The subject of the next test is UACC-257 melanoma. Particulars: 10 µM unless noted.

This is part of a sample that, as a whole, favours compounds with a hit. Of some 83,000 tested, about 20% had one in any assay.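 Values shown are percent growth following 48 h exposure of cells in 96-well plates to a single concentration of compound; below 10 was considered active.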 Unmarked numbers belong to inactive results. Calls of active or inactive are those of the source.

For the molecule `CNC(=O)c1c(NC(=O)c2cccc(C(F)(F)F)c2F)sc2c1CCC(=O)C2`, the growth is 8.64% (active) in the test on NCI-H23 lung; 16.2% in the test with NCI-H226 lung; 82.4% in the test on NCI-H322M lung; 22.4% with HOP-62 NSCLC; 7.32% (active) with NCI-H460 lung; -21.5% (active) in the test on HOP-92 NSCLC. Besides, the growth was 4.78% (active) in the test with NCI-H522 lung; 14.7% in the test with A549/ATCC NSCLC; 18.1% with 786-0 renal; -6.56% (active) with COLO 205 colon; 30.6% in the test on DU-145 prostate; 13.2% with K-562 leukemia. In addition, the growth with MALME-3M melanoma is 6.12% (active); in the test with MDA-MB-231 breast, -28.8% (active); in the test on RXF 393 renal it was -11.4% (active); with SF-268 CNS it was 16.7%; in the test with SF-295 CNS, -6.97% (active); with SF-539 CNS, -56% (active). Further, the growth in the test with UACC-257 melanoma was -1.77% (active).

For `CN(Cc1ccccc1)S(=O)(=O)/N=C1\NC(=O)NC1=C(Cl)Cl`, the growth with NCI-H23 lung is 66.1%; in the test on NCI-H226 lung, 91.7%; in the test with NCI-H322M lung, 95.1%; in the test on HOP-62 NSCLC, 40.8%; in the test with NCI-H460 lung, 17.9%; in the test with HOP-92 NSCLC, 73.7%. In addition, the growth is -21.5% (active) in the test on NCI-H522 lung; 99.4% with A549/ATCC NSCLC; 22.4% in the test on 786-0 renal; -26.1% (active) with COLO 205 colon; 25.7% in the test on DU-145 prostate; 1.09% (active) in the test with K-562 leukemia. Further, the growth in the test on MALME-3M melanoma is -19.9% (active); in the test with MDA-MB-231 breast, -2.3% (active); with RXF 393 renal it was 55.1%; with SF-268 CNS, 56.1%; with SF-295 CNS, 98.9%; with SF-539 CNS, 0.38% (active). Moreover, the growth in the test with UACC-257 melanoma was 68.2%.

For the molecule `CN1CCN(c2ccc(/C=N/n3cnc4oc(-c5ccccc5)cc4c3=N)cc2)CC1`, the growth in the test on NCI-H23 lung was 93.6%; with NCI-H226 lung, 87.5%; in the test on NCI-H322M lung, 91.1%; in the test with HOP-62 NSCLC, 84.2%; in the test with NCI-H460 lung it was 99.6%; in the test on HOP-92 NSCLC it was 61.4%. Also, the growth is 84.4% with NCI-H522 lung; 75.1% in the test with A549/ATCC NSCLC; 52.8% in the test on 786-0 renal; 63.5% in the test with COLO 205 colon; 100% with DU-145 prostate; 6.36% (active) in the test on K-562 leukemia. The growth is 113% in the test on MALME-3M melanoma; 65.3% in the test with MDA-MB-231 breast; -5.53% (active) in the test with RXF 393 renal; 92.5% with SF-268 CNS; 99.6% in the test with SF-295 CNS; 84.9% in the test with SF-539 CNS. In addition, the growth with UACC-257 melanoma is 96.7%.

On to `COc1cc(/C=C/C(=O)c2ccc(NC(=O)CSc3nnc(-c4ccc(-c5nc6ccc(Cl)cc6[nH]5)cc4)o3)cc2)cc(OC)c1OC`, for which the growth was 101% in the test on NCI-H23 lung; 104% in the test with NCI-H226 lung; 99.6% in the test on NCI-H322M lung; 89.8% in the test with HOP-62 NSCLC; 98.7% in the test on NCI-H460 lung; 115% in the test on HOP-92 NSCLC. Further, the growth is 76.1% with NCI-H522 lung; 99.5% with A549/ATCC NSCLC; 109% with 786-0 renal; 106% in the test on COLO 205 colon; 94% in the test with DU-145 prostate; 60.1% in the test with K-562 leukemia. Moreover, the growth in the test on MALME-3M melanoma was 95.5%; in the test with MDA-MB-231 breast, 79.1%; with RXF 393 renal it was 84.1%; in the test with SF-268 CNS it was 91.8%; in the test on SF-295 CNS, 95.6%; in the test with SF-539 CNS, 94.2%. In addition, the growth in the test with UACC-257 melanoma was 88.1%.

Regarding `Nc1ccccc1NC(=O)c1ccc(NC(=O)C/C=C/c2cccnc2)cc1`, the growth with NCI-H23 lung was 41.6%; in the test with NCI-H226 lung, 46.6%; with NCI-H322M lung, 47.6%; with HOP-62 NSCLC, 36.5%; in the test with NCI-H460 lung, 46.8%; with HOP-92 NSCLC, 11.3%. Further, the growth with NCI-H522 lung was 7.23% (active); in the test on A549/ATCC NSCLC, 47.2%; in the test with 786-0 renal it was 53.3%; in the test with COLO 205 colon it was 10.3%; in the test on DU-145 prostate, 14.1%; with K-562 leukemia, 17.1%. Moreover, the growth in the test with MALME-3M melanoma was 18.1%; with MDA-MB-231 breast, 50.5%; in the test with RXF 393 renal it was -13.9% (active); with SF-268 CNS, 35.3%; in the test with SF-295 CNS, 34.9%; in the test on SF-539 CNS it was 7.57% (active). The growth in the test on UACC-257 melanoma was 26.6%.

As for `O=S(=O)(NCCCNc1nccc(-c2[nH]c(-c3ccccc3)nc2-c2ccc(Cl)c(O)c2)n1)c1ccc(Br)cc1`, the growth was 46.1% with NCI-H23 lung; 38.3% in the test with NCI-H226 lung; 58.4% with NCI-H322M lung; 46.7% in the test on HOP-62 NSCLC; 22.3% with NCI-H460 lung; 46% in the test with HOP-92 NSCLC. The growth in the test with NCI-H522 lung is 26.6%; in the test with A549/ATCC NSCLC, 30.2%; in the test on 786-0 renal, 53.4%; in the test on COLO 205 colon, 81.3%; with DU-145 prostate it was 47.7%; in the test with K-562 leukemia, 18.9%. Besides, the growth in the test with MALME-3M melanoma is 2.55% (active); with MDA-MB-231 breast it was 43.4%; in the test on RXF 393 renal, -6.2% (active); in the test on SF-268 CNS it was 37.9%; with SF-295 CNS, 2.98% (active); with SF-539 CNS it was 46.7%. In the test on UACC-257 melanoma, the growth was 16.7%.

In the case of `NC(=O)c1c(NC(=O)c2ccc(F)cc2F)sc2c1CCC(=O)C2`, the growth was 18.5% in the test on NCI-H23 lung; 88% in the test with NCI-H226 lung; 99.8% with NCI-H322M lung; 104% with HOP-62 NSCLC; 109% in the test on NCI-H460 lung; 66.1% in the test on HOP-92 NSCLC. Besides, the growth with NCI-H522 lung is 10.2%; in the test on A549/ATCC NSCLC it was 106%; in the test with 786-0 renal, 83.4%; in the test with COLO 205 colon, 98.7%; in the test on DU-145 prostate, 101%; in the test on K-562 leukemia, 15.8%. The growth in the test with MALME-3M melanoma was 63.8%; in the test on MDA-MB-231 breast it was 39.2%; with RXF 393 renal, 85.1%; in the test with SF-268 CNS, 34.7%; in the test on SF-295 CNS, 99.7%; with SF-539 CNS, 16.3%. The growth with UACC-257 melanoma was 81.8%.

Take `O=C(Nc1ccc(F)c(F)c1)c1cc(-c2ccc(F)cc2F)ccc1O`: the growth is -9.76% (active) in the test with NCI-H23 lung; 3.67% (active) in the test on NCI-H226 lung; 3.88% (active) with NCI-H322M lung; 19% with HOP-62 NSCLC; 2.98% (active) in the test on NCI-H460 lung; -19% (active) in the test on HOP-92 NSCLC. Further, the growth in the test on NCI-H522 lung was -1.71% (active); with A549/ATCC NSCLC, 8.98% (active); in the test on 786-0 renal, 9.53% (active); in the test with COLO 205 colon it was 82.1%; in the test with DU-145 prostate, 18.5%; in the test on K-562 leukemia, 12.2%. The growth is -13.9% (active) in the test with MALME-3M melanoma; 4.13% (active) with MDA-MB-231 breast; -28.1% (active) with RXF 393 renal; 16.3% in the test with SF-268 CNS; -23.4% (active) in the test on SF-295 CNS; 12.5% with SF-539 CNS. The growth in the test on UACC-257 melanoma is -9.01% (active).

These data come from PubChem BioAssay (NCI).
